Assay outcomes from PubChem.
DUSP3 inh: inhibitors of human VHR1 phosphatase (DUSP3). P51452. recombinant VHR phosphatase, colorimetric substrate read-out. inhibition, % at 20 µM. 0.7% of 50,000 active. AID 1992; in the data active means inhibition above about 60%
Target sequence (P51452 whole entry, looked up): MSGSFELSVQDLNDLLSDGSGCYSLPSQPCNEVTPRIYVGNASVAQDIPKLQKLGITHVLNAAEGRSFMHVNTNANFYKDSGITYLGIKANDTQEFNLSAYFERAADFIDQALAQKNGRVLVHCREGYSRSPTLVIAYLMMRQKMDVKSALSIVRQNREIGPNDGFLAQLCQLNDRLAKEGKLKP
A number is an active result; . = inactive. Only a selection was taken, and hits are over-represented in it overall.

SMILES	DUSP3 inh
O=C1C(Cl)=C/C(=N\S(=O)(=O)c2ccc(Cl)cc2)C(Cl)=C1Cl	96.0
CCOC(=O)c1c(NC(=O)c2ccccc2)sc2c1CCN(Cc1ccccc1)C2	.
CC1(C)c2ssc(=S)c2-c2ccccc2N1C(=O)CN1CCCCC1	98
Cc1cc(NC(=O)Cc2cccs2)ccc1NC(=O)c1cccs1	.
Cc1c(C=O)c2ccccc2n1Cc1ccccc1Cl	.
O=C(Nc1cccc(NC(=O)c2cccc3ccccc23)c1)c1cccc(Cl)c1	.
O=C(c1cccs1)N1CCN(Cc2ccccc2F)CC1	.
COc1cc(NC(=O)c2ccc(OC)c(OC)c2)ccc1NC(=O)c1ccco1	.
COc1ccccc1CN1CCN(Cc2ccccn2)CC1	.
Cc1c(C(=O)Nc2ccc(NC(=O)c3ccc(Br)cc3)cc2)cccc1[N+](=O)[O-]	.
Cc1cccc(C)c1-n1c(C)cc(/C=N/NC(=O)c2ccncc2)c1C	.
COc1ccc(N(C(C)C(=O)N/N=C/c2ccc(N(C)C)c(Br)c2)S(C)(=O)=O)cc1 (stereo not given)	.
Oc1c(Br)cc(Br)cc1/C=N/Nc1nc(N2CCOCC2)nc(N2CCOCC2)n1	.
O=S(=O)(Nc1ccc2oc3c(c2c1)CCCC3)c1ccccc1	.
Cc1ccc(/C(O)=C2\C(=O)C(=O)N(CCCC(=O)O)C2/C=C/c2ccccc2)cc1 (stereo not given)	.
COc1ccc2ccccc2c1/C=C1/C(=O)NC(=O)N(c2cccc(Br)c2)C1=O	101
O=C(N/N=C/c1ccc(Br)cc1)c1cc(C23CC4CC(CC(C4)C2)C3)[nH]n1	.
CCOc1ccc2c(c1)-c1c(ssc1=S)C(C)(C)N2C(=O)c1cccnc1	.
CCOc1cc(/C=C/c2[nH]c(=O)[nH]c(=O)c2[N+](=O)[O-])ccc1O	.
CSc1nc(N)c(C#N)c(-c2ccccc2)c1C#N	.
COc1cc(/C=C2/SC(=S)NC2=O)ccc1OC(=O)c1cccc(Br)c1	.
Cc1cc(C)c(C(=O)/C(=C/c2ccc(Br)cc2)c2ccccc2)c(=O)[nH]1	.
CC1=C(C#N)c2nc(N)c(C#N)c(C)c2/C1=C\c1ccc(C)o1	.
COc1cc(/C=C2\C(=O)NC(=O)N(c3cccc(Br)c3)C2=O)cc(Cl)c1O	.
CC1=CC(=NS(=O)(=O)c2ccc(C)cc2)C=C(C)C1=O	.
SMILES	DUSP3 inh
COc1ccc(C(=O)Nc2ccccc2)cc1S(=O)(=O)NCc1ccccc1	.
Cc1onc(-c2ccccc2Cl)c1C(=O)NCCC(c1ccccc1)c1ccccc1	.
COC(=O)c1ccc(NC(=O)C2(C)CC3c4ccccc4C2c2ccccc23)cc1 (stereo not given)	.
O=c1[nH]c(=O)n(-c2ccccc2Cl)c(O)c1C=C1C=CC=N1	.
CCC(C)NC(=O)Nc1ccc(Cl)cc1 (stereo not given)	.
COc1cccc(-c2cc(C(=O)Nc3nc4ccccc4s3)c3ccccc3n2)c1	68
O=C1NC(=S)N(c2ccc(F)cc2)C(=O)/C1=C/c1ccc(-c2cccc(C(=O)O)c2)o1	86
COC(=O)c1c(N)sc2c1CCC(c1ccccc1)C2 (stereo not given)	.
COc1cccc(NC(=O)C2(C)CC3c4ccccc4C2c2ccccc23)c1 (stereo not given)	.
O=C(/C=C/c1ccco1)/C=C/c1ccc(-c2ccc(Cl)c(Cl)c2)o1	89
O=C(/C=C/c1ccco1)Nc1ccc(Cl)c(Cl)c1	.
COC(=O)c1ccccc1NC(=O)c1ccc(C)cc1	.
COc1ccc(/C(C)=N\N2CCN(Cc3ccc(C)cc3)CC2)cc1	.
NC(=O)NC(c1ccccc1)c1ccccc1I (stereo not given)	.
CCOc1cc(C2Nc3ccccc3NC3=C2C(=O)CC(c2ccc(OC)cc2)C3)cc(Br)c1O (stereo not given)	.
CCOC(=O)C1=C(O)/C(=C/c2ccc(OCC(=O)NCCc3ccccc3)cc2)N=C1C	.
O=c1[nH]c(/C=C/c2ccc(N3CCOCC3)c([N+](=O)[O-])c2)c([N+](=O)[O-])c(=O)[nH]1	80
O=C1C(Cl)=CC(=NS(=O)(=O)c2ccccc2)C=C1Cl	75.9
CCOc1ccc(-c2cc(C(=O)N3CCN(Cc4ccccc4)CC3)c3ccccc3n2)cc1	.
O=c1c2ccccc2[nH]c(=S)n1Cc1ccccc1	.
O=C1c2ccccc2CCC1C1(O)C(=O)Nc2ccccc21 (stereo not given)	.
Cc1cc(C)nc(SCC(=O)N2c3ccccc3Sc3ccc(Cl)cc32)n1	.
C=CCc1cc(/C=C2/C(=O)NC(=O)N(c3cccc(C)c3)C2=O)cc(OC)c1O	.
COc1cc(C2Nc3ccccc3NC3=C2C(=O)CC(c2ccc(Cl)cc2)C3)cc(Br)c1O (stereo not given)	.
CC1=C/C(=N/S(=O)(=O)c2ccc(C)cc2)C=C(Cl)C1=O	.
SMILES	DUSP3 inh
CN(C)c1ccc(/C=C/C=N/N=c2\sc3ccccc3n2C)cc1	.
Cc1ccc(S(=O)(=O)N2CCN(C(=O)COc3ccc(Cl)cc3)CC2)cc1	87
Cc1cccc(/C=N/NC(=O)Cc2nnc(N)s2)c1	.
CN1C(=O)C(=Cc2ccc(N3CCCC3)c([N+](=O)[O-])c2)C(=O)N(C)C1=O	90.5
O=C1NC(=S)N(c2ccc(Cl)cc2)C(=O)/C1=C\c1ccc(-c2cccc(C(=O)O)c2)o1	.
O=C(N/N=C\c1ccc(OC(=O)c2cccc3ccccc23)cc1)c1ccc(Br)cc1	.
CCCC1=NN2C(=N)/C(=C/c3ccc(-c4ccc([N+](=O)[O-])cc4C)o3)C(=O)N=C2S1	.
CCCOC(=O)c1ccc(NC(=O)c2cccc(OCc3ccccc3)c2)cc1	.
O=C1NC(=S)N(c2ccccc2)C(=O)/C1=C/c1ccc(-c2ccc(Cl)c(C(=O)O)c2)o1	.
COc1ccc(/C=C2\SC(N3CCCCCC3)=NC2=O)cc1OC	.
CC1(C)CC(=O)C(C2(O)C(=O)Nc3ccc(Br)cc32)CO1 (stereo not given)	.
CCOc1cc(/C=C2\SC(N3CCN(C4=NC(=O)/C(=C\c5ccc(O)c(OCC)c5)S4)CC3)=NC2=O)ccc1O	88
CCOC(=O)c1c(NC(=S)Nc2ccccc2)sc2c1CCCCC2	.
CCOC(=O)C1=C(O)/C(=C\c2ccccc2OC)N=C1C	.
CC(=O)Oc1ccc(-c2cccc(C(=O)Nc3cccc([N+](=O)[O-])c3)c2)cc1	.
CCOC(=O)c1c(N)sc(C)c1-c1ccc(CC(C)C)cc1	63.6
CC(=C\c1ccccc1)/C=C1/SC(=O)N(c2ccc(Cl)cc2)C1=O	.
C/C(=C\C(=O)c1ccccc1)Nc1ccc(Br)c(C)c1	.
COc1cc(N)ccc1-n1c(C)ccc1C	70.1
Cc1[nH]c2ccccc2c1/C=C/c1nc2ccccc2c(=O)n1-c1ccccc1[N+](=O)[O-]	.
CC1(C)C(C=C(Cl)Cl)C1C(=O)NC1CCCCC1 (stereo not given)	.
c1ccc(-n2nnnc2SCc2cccc(CSc3nnnn3-c3ccccc3)n2)cc1	.
O=C(NCc1ccncc1)c1ccc(C#CC2(O)CCCCC2)cc1	.
Cn1c(=O)c2c([nH]c(=S)n2Cc2ccccc2Cl)n(C)c1=O	95.4
COc1ccc(C(=O)c2ccc(N3CCCCC3)c([N+](=O)[O-])c2)cc1	.
SMILES	DUSP3 inh
COc1ccc(Br)cc1C1C(C(=O)OCCOC(C)C)=C(C)NC2=C1C(=O)CCC2 (stereo not given)	.
O=C(Nc1ccc2nn(-c3ccccc3)nc2c1)c1ccc([N+](=O)[O-])cc1	.
O=C(Nc1ccc(Cl)cc1C(=O)c1ccccc1)c1cc2ccccc2o1	.
O=C1C=C/C(=N\S(=O)(=O)c2ccccc2)C=C1Cl	.
COc1ccc(C2=C/C(=C/c3ccc(I)o3)C(=O)O2)cc1	.
CC(=O)NC1=NC(=O)/C(=C\c2ccc(-c3ccc(C(=O)O)cc3)o2)S1	.
CCOc1cc(C2Nc3ccccc3NC3=C2C(=O)CC(c2ccccc2)C3)cc(Br)c1O (stereo not given)	98.9
Cc1sc(NC(=O)c2cc(-c3cccs3)nc3ccccc23)c(C(N)=O)c1C	88
O=C1NC(=S)N(c2ccc(Cl)c(Cl)c2)C(=O)/C1=C/c1cccs1	.
